Assay [1] is described as follows: qHTS assay to identify small molecule antagonists of the glucocorticoid receptor (GR) signaling pathway - cell viability counter screen (AID 720693). Also: nearly all actives have a fitted effect of over 55% in size.
Assay [2] in a line: qHTS assay for identifying genotoxic compounds that show differential cytotoxicity against isogenic chicken DT40 cell lines with known DNA damage response pathways - wild type cell line (AID 743012). Also: nearly all actives have a fitted effect of over 60% in size. Also: potency is read from the fitted curve at half-maximal effect. An outline of the steps: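 Quantitative HTS on parental DT40 cells: 40 h compound treatment at 37 C/5% CO2, with viability then determined by CellTiter-Glo luminescence. Values serve as the DNA repair-proficient reference for differential cytotoxicity.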

Assay [3] can be described thus: qHTS assay for identifying genotoxic compounds that show differential cytotoxicity against isogenic chicken DT40 cell lines with known DNA damage response pathways - Rad54/Ku70 mutant cell line (AID 743015). Also: nearly all actives have a fitted effect of over 60% in size. Also: potency is read from the fitted curve at half-maximal effect.
The nature of assay [4]: qHTS assay to identify small molecule antagonists of the androgen receptor (AR) signaling pathway using the MDA cell line - cell viability counter screen (AID 743041; also: nearly all actives have a fitted effect of over 45% in size). An outline of the steps: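 Same-well cytotoxicity was assessed by CellTiter-Fluor in MDA-kb2 AR-luc cells after 16 h of compound treatment under R1881 agonism.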
A short description of assay [5]: qHTS assay to identify small molecule antagonists of the thyroid receptor (TR) signaling pathway - cell viability counter screen (AID 743064). Also: nearly all actives have a fitted effect of over 50% in size. Also: potency is read from the fitted curve at half-maximal effect. An outline of the steps: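 GH3.TRE-Luc rat pituitary cells dosed after 4 hr plating, co-stimulated with T3 at 1 nM final, incubated 23.5 h at 37 C. Viability measured in the same wells by CellTiter-Fluor fluorescence after 30 min further at 37 C.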

Assay [6] is described as follows: qHTS assay to identify small molecule antagonists of the estrogen receptor alpha (ER-alpha) signaling pathway - cell viability counter screen (AID 743074; calls by dose curve;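 also: HEK293 cells carrying ER-alpha-UAS-bla reporter stimulated with 17beta-estradiol; nearly all actives have a fitted effect of over 45% in size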).
A short description of assay [7]: qHTS assay to identify small molecule antagonists of the estrogen receptor alpha (ER-alpha) signaling pathway using the BG1 cell line - cell viability counter screen (AID 743081).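 Also: compound given together with 17beta-estradiol as the ER stimulus; series mostly up to about 70 µM; nearly all actives have a fitted effect of over 45% in size.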
The nature of assay [8]: qHTS assay to identify small molecule antagonists of the thyroid receptor (TR) signaling pathway (AID 743065). Also: series mostly up to about 70 µM; nearly all actives have a fitted effect of over 55% in size. In a few lines:
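GH3.TRE-Luc rat pituitary cells (two TREs driving luciferase) were dosed with compound, then stimulated with 1 nM T3 (final) for 23.5 h at 37 C. ONE-Glo luminescence was the read-out, with CellTiter-Fluor fluorescence as the cytotoxicity counter-screen.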

For assay [9], the system named is thyroid hormone receptor (rat, GH3 cells). The assay is described as follows: qHTS assay to identify small molecule agonists of the thyroid receptor (TR) signaling pathway (AID 743066; calls by dose curve; also: potency is read from the fitted curve at half-maximal effect).
Assay [10] deals with Aromatase (Homo sapiens) (UniProt P11511). The assay is described as follows: qHTS assay to identify aromatase inhibitors (AID 743083). Also: nearly all actives have a fitted effect of over 55% in size. Also: potency is read from the fitted curve at half-maximal effect.
The nature of assay [11]: qHTS assay to identify small molecule antagonists of the androgen receptor (AR) signaling pathway - cell viability counter screen (AID 743033; also: nearly all actives have a fitted effect of over 45% in size).
In assay [12] the target is Estrogen receptor (Homo sapiens) (UniProt P03372). Description: qHTS assay to identify small molecule antagonists of the estrogen receptor alpha (ER-alpha) signaling pathway (AID 743069; active = well fitted curve in the direction sought with a large enough effect in the signal ratio in the repeat runs, not every such curve was filed as active; the % refers to the signal ratio). In a few lines: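 Reporter cells (ER-alpha-bla, HEK293 background) are conditioned overnight in stripped-serum medium (2% charcoal-stripped FBS). Compound and 17beta-estradiol exposure runs 18 hr at 37C, 5% CO2.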

Assay [13] has the same target. The assay is described as follows: qHTS assay to identify small molecule agonists of the estrogen receptor alpha (ER-alpha) signaling pathway (AID 743075; calls by dose curve;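 also: HEK293 GripTite cells with ER-alpha and UAS-driven beta-lactamase reporter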).
Assay [14] has the same target. Description: qHTS assay to identify small molecule agonists of the estrogen receptor alpha (ER-alpha) signaling pathway using the BG1 cell line (AID 743079). Also: nearly all actives have a fitted effect of over 20% in size. Also: potency is read from the fitted curve at half-maximal effect.
Assay [15] in a line: qHTS assay to identify small molecule antagonists of the estrogen receptor alpha (ER-alpha) signaling pathway using the BG1 cell line (AID 743080; calls by dose curve;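 also: BG1 cells stimulated with 17beta-estradiol alongside compound; series mostly up to about 70 µM; nearly all actives have a fitted effect of over 25% in size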). In a few lines:
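Luminescence from a 4×ERE-luciferase reporter in BG1-Luc-4E2 cells served as read-out. Cells, pre-cultured 5 days in stripped-serum phenol-red-free medium, were exposed to compound with 17beta-estradiol co-stimulation for 21.5 h at 37 C.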

The nature of assay [16]: qHTS assay for identifying genotoxic compounds that show differential cytotoxicity against isogenic chicken DT40 cell lines with known DNA damage response pathways - Rev3 mutant cell line (AID 743014). Also: nearly all actives have a fitted effect of over 55% in size.
In assay [17] the target is Androgen receptor (Homo sapiens) (UniProt P10275). Description: qHTS assay to identify small molecule antagonists of the androgen receptor (AR) signaling pathway (AID 743035; active = well fitted inhibition curve with a large enough effect in the signal ratio in the repeat runs, not every such curve was filed as active; the % refers to the signal ratio). In a few lines: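 Cell line: GeneBLAzer AR-UAS-bla GripTite (HEK293). Stimulus: R1881 added after compound. Exposure: 16 h, 37C, 5% CO2. Readout: LiveBLAzer B/G FRET fluorescence after 2 h at room temperature.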

For assay [18] the target is unchanged. Description: qHTS assay to identify small molecule agonists of the androgen receptor (AR) signaling pathway (AID 743036; active = well fitted activation curve with a large enough effect in the signal ratio in the repeat runs, with a control signal flat, not every such curve was filed as active; the % refers to the signal ratio). An outline of the steps:
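AR-UAS-bla HEK293 cells, plated 4 h before dosing, were treated with compound for 16 h at 37C. beta-Lactamase reporter read after 2 h with LiveBLAzer B/G FRET substrate at room temperature.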

Assay [19] has the same target. The assay is described as follows: qHTS assay to identify small molecule agonists of the androgen receptor (AR) signaling pathway using the MDA cell line (AID 743040; also: nearly all actives have a fitted effect of over 20% in size). An outline of the steps: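 Human breast carcinoma MDA-kb2 reporter cells (MMTV-luc, AR/GR elements) were treated for 16 h at 37C in 0% CO2 following a 5 h settling period. Signal was quantified by ONE-Glo luminescence.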

Assay [20] shares this target. Description: qHTS assay to identify small molecule antagonists of the androgen receptor (AR) signaling pathway using the MDA cell line (AID 743042; also: nearly all actives have a fitted effect of over 55% in size). An outline of the steps:
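MDA-kb2 breast carcinoma cells carrying MMTV-luciferase (AR/GR responsive) were co-treated with compounds and the agonist R1881 for 16 h at 37C. Inhibition read as ONE-Glo luminescence; CellTiter-Fluor fluorescence measured in parallel for cytotoxicity.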

Where “and” joins values, the source holds several entries; their conditions need not be identical. Identical values can stand only once. Results filed as inconclusive are left out. Some compounds were tested as several samples or in several runs, with calls that do not always agree. Calls of active or inactive are those of the source. Unless noted, calls follow the shape of the dose curve; as a rule, active = well fitted curve in the direction sought with a large enough effect in the repeat runs; inconclusive = weak or mixed curves; inactive = no such curve, though single readings can be large; an effect the other way counts as inactive or inconclusive.

Androgen receptor (Homo sapiens), sequence (P10275 whole entry, looked up): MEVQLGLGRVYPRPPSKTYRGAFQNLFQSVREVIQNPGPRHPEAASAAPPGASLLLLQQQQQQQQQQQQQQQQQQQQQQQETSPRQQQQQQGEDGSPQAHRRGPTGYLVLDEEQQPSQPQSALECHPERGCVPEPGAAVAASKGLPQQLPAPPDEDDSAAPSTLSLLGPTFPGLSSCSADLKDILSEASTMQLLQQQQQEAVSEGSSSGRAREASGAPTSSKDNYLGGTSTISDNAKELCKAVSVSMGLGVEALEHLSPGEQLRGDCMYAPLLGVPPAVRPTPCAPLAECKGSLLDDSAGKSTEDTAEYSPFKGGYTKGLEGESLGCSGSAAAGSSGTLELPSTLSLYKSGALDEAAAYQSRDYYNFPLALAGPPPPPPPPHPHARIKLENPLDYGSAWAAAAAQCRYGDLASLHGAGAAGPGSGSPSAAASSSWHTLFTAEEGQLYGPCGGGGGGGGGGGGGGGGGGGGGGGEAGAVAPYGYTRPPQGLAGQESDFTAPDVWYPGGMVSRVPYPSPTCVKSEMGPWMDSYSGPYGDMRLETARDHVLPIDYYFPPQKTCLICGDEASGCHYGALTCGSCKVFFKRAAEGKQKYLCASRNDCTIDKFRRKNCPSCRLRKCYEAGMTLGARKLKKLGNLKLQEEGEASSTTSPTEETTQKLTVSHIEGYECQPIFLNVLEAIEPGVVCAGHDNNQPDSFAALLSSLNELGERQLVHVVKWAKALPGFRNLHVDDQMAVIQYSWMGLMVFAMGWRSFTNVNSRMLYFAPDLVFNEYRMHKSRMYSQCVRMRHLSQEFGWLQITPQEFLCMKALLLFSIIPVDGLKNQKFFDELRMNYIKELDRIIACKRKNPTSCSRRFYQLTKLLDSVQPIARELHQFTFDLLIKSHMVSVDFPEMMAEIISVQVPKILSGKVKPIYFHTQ
Aromatase (Homo sapiens), sequence (P11511 whole entry, looked up): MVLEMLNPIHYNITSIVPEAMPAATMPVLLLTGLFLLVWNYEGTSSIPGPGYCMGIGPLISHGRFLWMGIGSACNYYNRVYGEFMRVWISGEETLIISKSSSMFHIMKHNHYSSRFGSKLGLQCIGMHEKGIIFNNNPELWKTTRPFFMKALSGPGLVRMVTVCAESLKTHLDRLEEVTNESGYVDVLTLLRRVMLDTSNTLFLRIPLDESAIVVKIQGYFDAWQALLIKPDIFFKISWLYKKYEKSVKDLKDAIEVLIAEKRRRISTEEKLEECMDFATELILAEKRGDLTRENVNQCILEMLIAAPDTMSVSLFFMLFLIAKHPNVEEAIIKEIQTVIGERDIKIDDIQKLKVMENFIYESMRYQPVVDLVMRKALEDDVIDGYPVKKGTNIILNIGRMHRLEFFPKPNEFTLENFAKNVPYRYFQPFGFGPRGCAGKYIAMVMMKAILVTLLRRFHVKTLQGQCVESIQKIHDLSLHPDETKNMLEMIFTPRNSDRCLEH
Estrogen receptor (Homo sapiens), sequence (P03372 whole entry, looked up): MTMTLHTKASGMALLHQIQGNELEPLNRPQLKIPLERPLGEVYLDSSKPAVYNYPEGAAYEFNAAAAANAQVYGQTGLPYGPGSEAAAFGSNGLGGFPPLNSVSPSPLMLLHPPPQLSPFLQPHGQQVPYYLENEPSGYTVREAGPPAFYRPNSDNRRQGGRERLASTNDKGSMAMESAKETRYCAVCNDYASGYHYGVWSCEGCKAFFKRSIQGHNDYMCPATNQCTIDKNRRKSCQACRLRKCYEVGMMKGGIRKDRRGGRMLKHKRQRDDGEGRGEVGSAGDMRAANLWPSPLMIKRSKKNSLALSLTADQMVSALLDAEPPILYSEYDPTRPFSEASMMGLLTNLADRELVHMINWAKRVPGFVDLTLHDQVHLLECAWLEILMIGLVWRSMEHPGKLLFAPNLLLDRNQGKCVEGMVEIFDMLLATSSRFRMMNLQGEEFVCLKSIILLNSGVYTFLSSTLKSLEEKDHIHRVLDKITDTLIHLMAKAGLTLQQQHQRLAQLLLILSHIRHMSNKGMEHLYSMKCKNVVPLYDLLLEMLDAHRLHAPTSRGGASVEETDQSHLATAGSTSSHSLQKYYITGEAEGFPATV

For the compound `CCCCCCCCCCCCCCCCCC(=O)O`, the Potency result in assay [1], in assay [2], in assay [3] and in [5] was “inactive” throughout. Besides, the outcome in [4], in assay [6] and in assay [7] was inactive.
On to `ClCCOCCCl`, for which the Potency result in assay [1], in [2], in assay [3], in [5], in assay [8] and in assay [9] was “inactive” each time. Besides, the Potency result in assay [10] was “inactive”. Further, the result in assay [4], in [6] and in assay [7] was inactive.
In the case of `Cc1ccc(N=C=O)cc1N=C=O`, the Potency result in assay [1], in assay [2], in assay [5], in assay [8], in [9] and in assay [10] was “inactive” throughout. The Potency in assay [3] is 62.7 µM (active) and inactive. The call in [11], in assay [4], in assay [6] and in assay [7] was inactive.
Regarding `COc1cc(-c2ccc(N)c(OC)c2)ccc1N`, the Potency entry in [1], in assay [9] and in [10] was “inactive” each time. In addition, the Potency in assay [2] was 68.6 µM (active) and 16.4 µM (active); in assay [5], “inactive and 52 µM (active)”. Also, the result in assay [11], in assay [4], in assay [6] and in assay [7] was inactive.
In the case of `Cc1cc(O)ccc1Cl`, the Potency result in [1], in assay [2], in assay [3], in assay [5], in assay [8] and in [12] was “inactive” in each case. Besides, in assay [10], the Potency result is “inactive”. In addition, the result in assay [4], in [6], in assay [13], in assay [15] and in [7] was inactive. In addition, the Potency entry in [9] was “inactive and 27.3 µM (active)”; in assay [14] it was “inactive and 62.2 µM (active)”.
With `CNC(=O)Oc1cccc2ccccc12`, the Potency entry in [1], in [16], in [3], in assay [5], in assay [8] and in assay [9] was “inactive” each time. The Potency result in assay [12], in assay [14] and in assay [10] was “inactive” in each case. The compound was classed as inactive in assay [4], in assay [6], in assay [13], in assay [15] and in assay [7].
`Nc1cc(Cl)cc(Cl)c1`: the Potency result in assay [1], in [2], in [3], in assay [5], in assay [8] and in [9] was “inactive” in each case. Besides, the Potency entry in assay [10] is “inactive”. Moreover, the compound was called inactive in [4], in [6] and in [7].
For `CCOP(=S)(OCC)Oc1cc(C)nc(C(C)C)n1`, the Potency result in assay [2], in assay [16] and in assay [9] was “inactive” in each case. Also, the Potency result in assay [3] is “inactive and 30.6 µM (active)”; in assay [5] it was “inactive and 17.2 µM (active)”; in assay [10], “inactive and 17.2 µM (active)”. Further, the compound was classed as inactive in [11], in assay [4], in assay [6] and in assay [7].
Consider `OCCCCO`, for which the Potency result in [1], in assay [2], in [3], in assay [5], in [8] and in [9] was “inactive” each time. For the same compound, the Potency result in [10] was “inactive”. For the same compound, the outcome in assay [11], in assay [4], in assay [6] and in assay [7] was inactive.
`CCCCC(CC)C(=O)Cl` (stereo not drawn): the Potency result in assay [1], in assay [2], in assay [3], in assay [5], in assay [8] and in assay [9] was “inactive” throughout. For the same compound, the Potency result in assay [12], in assay [14] and in [10] was “inactive” throughout. Also, the result in [4], in assay [6], in assay [13], in assay [15] and in assay [7] was inactive.
Regarding `CNC(=O)O/N=C(\SC)C(=O)N(C)C`, the Potency result in assay [1], in assay [2], in assay [17], in assay [20], in assay [5] and in assay [8] was “inactive” each time. The Potency entry in assay [9], in [12] and in [10] was “inactive” in each case. Also, the Potency in [3] was 54.4 µM (active); in assay [14] it was 66.7 µM (active). For the same compound, the result in assay [18], in [19], in assay [4], in assay [6], in assay [13] and in assay [15] was inactive. Also, the outcome in assay [7] was inactive.

The values above are taken from PubChem BioAssay (Tox21).
